Results published in PubChem BioAssay (EPA / NIEHS).
Records with an inconclusive call do not appear. Active and inactive are the calls of the source. The calls were made as follows: active = hit-call score of the fitted dose curve at least 0.9, where 1 is the maximum; inconclusive = response in the unintended direction; inactive = score below 0.9.

Columns and labels:
[1] = biological target: human Fibroblast Growth Factor Receptor 1 (FGFR1), FGFR1 (gene 2260) (UniProt P11362); test: NVS_ENZ_hFGFR1: NovaScreen (NVS) Enzymatic Assay for human Fibroblast Growth Factor Receptor 1 (FGFR1) (AID 2283159)
In short: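 Cell-free recombinant kinase with fluorescent substrate, product separated by electrophoretic mobility shift; read 1 hour after dosing, loss of signal relative to DMSO. Initial screen in duplicate at 25 uM, actives followed in concentration series.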

[2] = biological target: human MET Proto-Oncogene, Receptor Tyrosine Kinase (MET), MET (gene 4233) (UniProt P08581); test: NVS_ENZ_hMet: NovaScreen (NVS) Enzymatic Assay for human MET Proto-Oncogene, Receptor Tyrosine Kinase (MET) (AID 2283180)
In short: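 Cell-free MET kinase assay using recombinant protein and fluorescent substrate, with mobility-shift separation; read 1 h after dosing. Primary duplicate at 25 uM; actives in singleton concentration-response to 50 uM maximum. Signal loss versus DMSO.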

[3] = biological target: human Tyrosine Protein Kinase Receptor Tie-2 (Tie2), TEK (gene 7010) (UniProt Q02763); test: NVS_ENZ_hTie2: NovaScreen (NVS) Enzymatic Assay for human Tyrosine Protein Kinase Receptor Tie-2 (Tie2) (AID 2283225)
Chain of human Tyrosine Protein Kinase Receptor Tie-2 (Tie2), TEK (gene 7010) (Q02763 whole entry, looked up): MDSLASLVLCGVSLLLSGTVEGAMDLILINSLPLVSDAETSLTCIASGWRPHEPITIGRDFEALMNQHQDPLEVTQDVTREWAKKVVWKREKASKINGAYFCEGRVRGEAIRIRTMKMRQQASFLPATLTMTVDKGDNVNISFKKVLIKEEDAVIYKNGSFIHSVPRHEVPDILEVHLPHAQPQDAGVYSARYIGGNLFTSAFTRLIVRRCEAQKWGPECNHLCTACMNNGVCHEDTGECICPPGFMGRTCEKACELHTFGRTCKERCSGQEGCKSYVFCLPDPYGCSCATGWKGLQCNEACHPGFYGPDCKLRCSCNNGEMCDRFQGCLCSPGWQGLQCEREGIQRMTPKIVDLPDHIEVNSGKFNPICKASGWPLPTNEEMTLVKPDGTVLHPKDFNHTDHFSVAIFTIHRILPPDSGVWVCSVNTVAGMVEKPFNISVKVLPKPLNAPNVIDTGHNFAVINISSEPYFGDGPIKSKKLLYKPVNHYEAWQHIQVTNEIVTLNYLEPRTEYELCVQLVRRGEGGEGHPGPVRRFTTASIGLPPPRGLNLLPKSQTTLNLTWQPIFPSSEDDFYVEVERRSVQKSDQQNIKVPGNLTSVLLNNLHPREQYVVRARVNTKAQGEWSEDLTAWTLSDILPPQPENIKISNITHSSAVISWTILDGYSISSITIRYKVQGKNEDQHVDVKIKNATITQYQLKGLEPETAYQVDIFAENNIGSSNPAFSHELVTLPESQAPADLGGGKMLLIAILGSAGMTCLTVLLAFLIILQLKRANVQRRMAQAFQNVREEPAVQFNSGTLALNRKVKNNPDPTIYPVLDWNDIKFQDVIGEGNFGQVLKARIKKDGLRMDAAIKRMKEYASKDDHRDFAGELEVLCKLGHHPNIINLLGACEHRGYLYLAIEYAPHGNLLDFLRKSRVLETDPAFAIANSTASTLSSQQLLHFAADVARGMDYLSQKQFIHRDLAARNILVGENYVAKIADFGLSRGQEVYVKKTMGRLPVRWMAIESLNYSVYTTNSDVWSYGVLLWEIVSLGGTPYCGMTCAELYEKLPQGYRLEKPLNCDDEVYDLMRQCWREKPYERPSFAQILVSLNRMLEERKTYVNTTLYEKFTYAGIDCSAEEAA
In short: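 Recombinant human Tie2 kinase activity was read cell-free by fluorescence with electrophoretic mobility shift, 1 hour after dosing. The screen used 25 uM in duplicate, then concentration-response up to 50 uM. Signal loss was scored against DMSO.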

PPP2CA (gene 5515) = PPP2CA (gene 5515) (UniProt P67775); test: NVS_ENZ_hPPP2CA: NovaScreen (NVS) Enzymatic Assay for human Protein Phosphatase 2 Aatalytic subunit Alpha (PPP2CA) (AID 2283199)
In short: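 Recombinant human PPP2CA with fluorescent substrate; product separated from substrate by electrophoretic mobility shift, read 1.33 h after dosing. Duplicate single-point at 25 uM, then singleton concentration-response up to 50 uM; loss of signal versus DMSO.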

[4] = biological target: human Protein Tyrosine Phosphatase Non-receptor Type 2 (PTPN2), PTPN2 (gene 5771) (UniProt P17706); test: NVS_ENZ_hPTPN2: NovaScreen (NVS) Enzymatic Assay for human Protein Tyrosine Phosphatase Non-receptor Type 2 (PTPN2) (AID 2283207)
Chain of human Protein Tyrosine Phosphatase Non-receptor Type 2 (PTPN2), PTPN2 (gene 5771) (P17706 whole entry, looked up): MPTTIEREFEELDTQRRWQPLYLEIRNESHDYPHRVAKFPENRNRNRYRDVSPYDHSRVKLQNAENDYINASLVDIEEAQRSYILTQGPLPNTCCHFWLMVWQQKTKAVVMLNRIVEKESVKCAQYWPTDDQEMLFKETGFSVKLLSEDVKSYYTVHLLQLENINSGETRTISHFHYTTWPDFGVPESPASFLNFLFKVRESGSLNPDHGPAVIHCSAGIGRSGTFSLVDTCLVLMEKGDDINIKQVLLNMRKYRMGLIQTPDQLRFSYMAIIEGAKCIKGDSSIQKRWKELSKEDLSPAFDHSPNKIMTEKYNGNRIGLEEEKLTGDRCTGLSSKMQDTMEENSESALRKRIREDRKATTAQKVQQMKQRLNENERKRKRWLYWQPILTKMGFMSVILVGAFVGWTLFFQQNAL
In short: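 Cell-free recombinant enzyme with fluorescent substrate, product separated by electrophoretic mobility shift; read 1 h after dosing. Primary screen single concentration (25 uM) in duplicate; actives followed in concentration series; loss of signal versus DMSO.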

[5] = biological target: human Raf-1 Proto-Oncogene, serine/threonine Kinase (RAF1), RAF1 (gene 5894) (UniProt P04049); test: NVS_ENZ_hRAF1: NovaScreen (NVS) Enzymatic Assay for human Raf-1 Proto-Oncogene, serine/threonine Kinase (RAF1) (AID 2283216)
In short: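 Cell-free recombinant kinase with specific fluorescent substrate, product separated by electrophoretic mobility shift; read 1 h after dosing. Primary screen at 25 uM in duplicate; hits then run in concentration-response up to 50 uM, fitted as loss of signal versus DMSO.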

[6] = test system: rat Monoamine Oxidase, MAO-A, Peripheral (MAOAP), gene 29253; test: NVS_ENZ_rMAOAP: NovaScreen (NVS) Enzymatic Assay for rat Monoamine Oxidase, MAO-A, Peripheral (MAOAP) (AID 2283237)
In short: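 Rat liver mitochondrial membranes served as the MAO-A source, with enzyme activity measured by radiometric scintillation counting 1.17 hours after dosing. Loss of signal was fitted against DMSO; primary screen used 25 uM in duplicate, follow-up used concentration series.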

[7] = test system: rat Monoamine Oxidase, MAO-A, Central (MAOAC), gene 29253; test: NVS_ENZ_rMAOAC: NovaScreen (NVS) Enzymatic Assay for rat Monoamine Oxidase, MAO-A, Central (MAOAC) (AID 2283243);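 also: potency refers to inhibition seen as signal drop below DMSO baseline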
In short: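 Rat brain tissue extract used as enzyme source in a cell-free radiometric assay, read by scintillation counting 1.5 hours after dosing. Loss of signal relative to DMSO baseline scored; primary screen at 25 uM in duplicate, actives followed up in concentration series.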

[8] = biological target: rat Monoamine Oxidase, MAO-B, Peripheral (MAOBP), Maob (gene 25750) (UniProt P19643); test: NVS_ENZ_rMAOBP: NovaScreen (NVS) Enzymatic Assay for rat Monoamine Oxidase, MAO-B, Peripheral (MAOBP) (AID 2283242)
[9] = test system: guinea pig Atrionatriuretic Peptide Receptor A (ANPA), gene 100135578; test: NVS_GPCR_gANPA: NovaScreen (NVS) G Protein-Coupled Receptor Assay for guinea pig Atrionatriuretic Peptide Receptor A (ANPA) (AID 2283291)
In short: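 Radioligand binding to guinea pig cerebellar membranes was measured after 1 h by filter-based scintillation counting. Chemicals were tested in duplicate at 25 uM, with hits run in concentration-response to a maximum of 50 uM. Binding loss was fitted against DMSO.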

[10] = biological target: bovine Gamma-Aminobutyric Acid Type A Receptor BDZ, alpha 1 site (GABARa1), GABRA1 (gene 780973) (UniProt P08219); test: NVS_LGIC_bGABARa1: NovaScreen (NVS) Ligand-Gated Ion Channel Assay for bovine Gamma-Aminobutyric Acid Type A Receptor BDZ, alpha 1 site (GABARa1) (AID 2283321)
Chain of bovine Gamma-Aminobutyric Acid Type A Receptor BDZ, alpha 1 site (GABARa1), GABRA1 (gene 780973) (P08219 whole entry, looked up): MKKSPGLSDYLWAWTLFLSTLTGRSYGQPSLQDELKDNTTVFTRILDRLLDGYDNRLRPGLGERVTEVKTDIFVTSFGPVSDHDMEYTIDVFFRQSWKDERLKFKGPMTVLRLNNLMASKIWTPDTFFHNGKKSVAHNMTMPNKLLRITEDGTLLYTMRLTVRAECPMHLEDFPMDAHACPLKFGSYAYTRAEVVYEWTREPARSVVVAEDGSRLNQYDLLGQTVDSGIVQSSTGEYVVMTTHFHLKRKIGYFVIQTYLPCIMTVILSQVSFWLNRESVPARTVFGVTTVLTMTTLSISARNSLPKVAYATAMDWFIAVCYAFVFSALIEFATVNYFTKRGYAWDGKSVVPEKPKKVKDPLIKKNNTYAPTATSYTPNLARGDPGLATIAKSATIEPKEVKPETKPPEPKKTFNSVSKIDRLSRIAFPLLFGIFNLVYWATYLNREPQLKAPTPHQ
In short: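 Radioligand competition binding on bovine cortical membranes, 0.75 h, filter-based scintillation counting. Primary single concentration 25 uM in duplicate; actives rerun in concentration-response to 50 uM max. Loss of signal fitted versus DMSO.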

[11] = biological target: Voltage-dependent N-type calcium channel subunit alpha-1B (Rattus norvegicus) (UniProt Q02294); test: NVS_IC_rCaChN: NovaScreen (NVS) Ion Channel Assay for rat Calcium Channel, Type N (CaChN) (AID 2283317)
[12] = biological target: human Protein Tyrosine Phosphatase Receptor Type C (PTPRC), PTPRC (gene 5788) (UniProt P08575); test: NVS_ENZ_hPTPRC: NovaScreen (NVS) Enzymatic Assay for human Protein Tyrosine Phosphatase Receptor Type C (PTPRC) (AID 2283212)
Chain of human Protein Tyrosine Phosphatase Receptor Type C (PTPRC), PTPRC (gene 5788) (P08575 whole entry, looked up): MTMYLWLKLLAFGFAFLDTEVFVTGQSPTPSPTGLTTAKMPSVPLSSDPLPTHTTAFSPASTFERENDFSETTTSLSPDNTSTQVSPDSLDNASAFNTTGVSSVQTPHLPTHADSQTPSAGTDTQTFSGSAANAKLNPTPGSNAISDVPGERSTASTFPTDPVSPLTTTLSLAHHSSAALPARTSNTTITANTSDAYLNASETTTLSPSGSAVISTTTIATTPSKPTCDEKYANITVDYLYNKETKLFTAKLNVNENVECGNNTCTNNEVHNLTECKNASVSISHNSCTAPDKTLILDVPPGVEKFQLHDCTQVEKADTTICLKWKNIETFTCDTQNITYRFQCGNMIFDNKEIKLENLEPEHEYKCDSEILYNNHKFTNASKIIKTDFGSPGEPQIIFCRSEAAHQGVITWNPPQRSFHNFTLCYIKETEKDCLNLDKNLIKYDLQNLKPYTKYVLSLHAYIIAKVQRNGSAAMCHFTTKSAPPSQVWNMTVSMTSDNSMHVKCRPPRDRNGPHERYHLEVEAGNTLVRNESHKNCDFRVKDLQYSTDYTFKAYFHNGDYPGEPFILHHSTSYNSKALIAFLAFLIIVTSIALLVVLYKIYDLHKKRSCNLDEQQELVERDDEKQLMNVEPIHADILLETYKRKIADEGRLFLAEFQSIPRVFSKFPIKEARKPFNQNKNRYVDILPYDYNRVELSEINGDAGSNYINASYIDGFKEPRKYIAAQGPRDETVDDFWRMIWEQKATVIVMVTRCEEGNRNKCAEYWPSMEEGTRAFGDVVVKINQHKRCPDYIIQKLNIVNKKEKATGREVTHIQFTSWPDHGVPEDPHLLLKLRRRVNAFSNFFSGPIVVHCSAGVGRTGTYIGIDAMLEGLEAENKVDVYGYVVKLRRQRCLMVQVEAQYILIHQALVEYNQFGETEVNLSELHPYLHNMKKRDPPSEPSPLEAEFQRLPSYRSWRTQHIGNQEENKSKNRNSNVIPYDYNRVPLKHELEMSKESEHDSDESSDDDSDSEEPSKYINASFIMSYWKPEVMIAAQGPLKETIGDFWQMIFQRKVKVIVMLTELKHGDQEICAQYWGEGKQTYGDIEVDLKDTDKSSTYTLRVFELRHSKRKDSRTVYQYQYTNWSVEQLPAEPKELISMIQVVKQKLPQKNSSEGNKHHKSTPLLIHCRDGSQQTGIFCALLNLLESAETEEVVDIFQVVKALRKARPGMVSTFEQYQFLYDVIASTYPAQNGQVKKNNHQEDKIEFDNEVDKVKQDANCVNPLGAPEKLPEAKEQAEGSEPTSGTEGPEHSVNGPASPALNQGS
In short: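 Yeast-extracted human PTPRC used in a cell-free colorimetric enzyme activity read-out, 1 h after dosing. Primary screen in duplicate at 25 uM; actives rerun in concentration-response up to 50 uM, DMSO as baseline.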

[13] = read-out: xenobiotic metabolism (CYP2C9), CYP2C9 (gene 1559); test: CLD_CYP2C9_6hr: CellzDirect (CLD) Gene Expression Assay for xenobiotic metabolism (CYP2C9) at 6 hours (AID 2283664)
In short: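 Primary human hepatocytes dosed daily with test chemicals at multiple concentrations; harvested at 6 h. CYP2C9 mRNA induction measured by qNPA chemiluminescence. Gain of signal fitted against 0.2% DMSO vehicle; cytotoxicity annotated from phase-contrast morphology.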

[14] = biological target: rat Adenylate Cyclase, Forskolin Stimulated, Adcy5 (gene 64532) (UniProt Q04400); test: NVS_ENZ_rACFSKBinding: NovaScreen (NVS) Enzymatic Assay for rat Adenylate Cyclase, Forskolin Stimulated (AID 2283232)
Chain of rat Adenylate Cyclase, Forskolin Stimulated, Adcy5 (gene 64532) (Q04400 whole entry, looked up): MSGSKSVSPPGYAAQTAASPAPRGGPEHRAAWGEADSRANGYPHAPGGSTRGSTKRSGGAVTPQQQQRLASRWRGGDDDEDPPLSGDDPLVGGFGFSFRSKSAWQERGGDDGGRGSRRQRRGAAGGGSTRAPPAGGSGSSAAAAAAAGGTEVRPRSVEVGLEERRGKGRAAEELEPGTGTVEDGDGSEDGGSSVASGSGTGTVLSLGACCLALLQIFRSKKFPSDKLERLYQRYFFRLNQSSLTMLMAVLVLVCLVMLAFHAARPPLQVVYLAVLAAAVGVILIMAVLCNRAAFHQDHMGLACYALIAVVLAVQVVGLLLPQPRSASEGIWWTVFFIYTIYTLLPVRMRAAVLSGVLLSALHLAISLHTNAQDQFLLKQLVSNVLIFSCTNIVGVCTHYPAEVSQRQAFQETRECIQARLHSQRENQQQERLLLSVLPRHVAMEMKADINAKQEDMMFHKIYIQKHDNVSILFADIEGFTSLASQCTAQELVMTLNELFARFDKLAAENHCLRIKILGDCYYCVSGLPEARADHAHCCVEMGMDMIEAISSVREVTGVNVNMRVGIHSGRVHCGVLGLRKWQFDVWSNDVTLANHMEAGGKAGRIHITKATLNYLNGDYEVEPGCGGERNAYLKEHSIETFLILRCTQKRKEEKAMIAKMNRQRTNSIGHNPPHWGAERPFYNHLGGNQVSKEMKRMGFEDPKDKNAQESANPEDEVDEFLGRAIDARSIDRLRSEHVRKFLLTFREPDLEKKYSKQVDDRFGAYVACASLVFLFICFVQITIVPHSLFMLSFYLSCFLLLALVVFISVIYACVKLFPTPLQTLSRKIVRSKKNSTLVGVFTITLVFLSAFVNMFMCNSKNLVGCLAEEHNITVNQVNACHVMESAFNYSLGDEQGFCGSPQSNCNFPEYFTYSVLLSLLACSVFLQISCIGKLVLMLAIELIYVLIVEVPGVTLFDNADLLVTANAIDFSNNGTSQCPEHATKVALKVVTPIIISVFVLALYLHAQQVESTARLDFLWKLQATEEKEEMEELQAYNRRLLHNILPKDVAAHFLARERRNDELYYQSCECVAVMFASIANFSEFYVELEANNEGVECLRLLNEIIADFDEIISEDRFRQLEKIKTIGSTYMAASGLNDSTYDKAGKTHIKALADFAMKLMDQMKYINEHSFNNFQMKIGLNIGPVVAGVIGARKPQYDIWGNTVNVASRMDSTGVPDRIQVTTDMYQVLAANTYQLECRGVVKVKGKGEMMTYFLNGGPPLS
In short: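 Rat forebrain membrane preparation, cell-free, read 1 h after dosing by filter-based scintillation counting. Primary screen in duplicate at 25 uM; actives (e.g. ≥30% inhibition) rerun in concentration-response up to 50 uM; fit versus DMSO.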

[15] = biological target: human Phosphatase and Tensin Homolog (PTEN), PTEN (gene 5728) (UniProt P60484); test: NVS_ENZ_hPTEN: NovaScreen (NVS) Enzymatic Assay for human Phosphatase and Tensin Homolog (PTEN) (AID 2283203)
Chain of human Phosphatase and Tensin Homolog (PTEN), PTEN (gene 5728) (P60484 whole entry, looked up): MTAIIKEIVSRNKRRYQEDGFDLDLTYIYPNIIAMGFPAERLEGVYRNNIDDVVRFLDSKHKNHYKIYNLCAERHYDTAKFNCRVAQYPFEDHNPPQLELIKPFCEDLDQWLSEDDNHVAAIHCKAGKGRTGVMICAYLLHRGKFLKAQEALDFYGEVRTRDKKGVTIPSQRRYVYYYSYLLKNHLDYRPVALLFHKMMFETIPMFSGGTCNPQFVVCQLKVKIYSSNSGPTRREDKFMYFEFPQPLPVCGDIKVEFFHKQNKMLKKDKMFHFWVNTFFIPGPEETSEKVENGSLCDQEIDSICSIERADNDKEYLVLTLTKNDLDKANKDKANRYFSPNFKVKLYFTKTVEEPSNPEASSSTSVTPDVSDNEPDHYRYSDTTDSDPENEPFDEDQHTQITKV
In short: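 Cell-free recombinant human PTEN with fluorescent substrate; product separated by electrophoretic mobility shift and read by fluorescence 1 h after dosing. Primary screen in duplicate at 25 uM, actives followed in concentration series versus DMSO.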

[16] = biological target: rat Acetylcholinesterase (AChE), Ache (gene 83817) (UniProt P37136); test: NVS_ENZ_rAChE: NovaScreen (NVS) Enzymatic Assay for rat Acetylcholinesterase (AChE) (AID 2283233)
In short: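 Rat brain membrane acetylcholinesterase activity measured colorimetrically 0.33 h after compound addition, loss of signal relative to DMSO. Primary screen in duplicate at 25 uM; actives re-run as concentration-response with 50 uM top concentration.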

[17] = biological target: rat Oxytocin Receptor (OXT), Oxtr (gene 25342) (UniProt P70536); test: NVS_GPCR_rOXT: NovaScreen (NVS) G Protein-Coupled Receptor Assay for rat Oxytocin Receptor (OXT) (AID 2283330)
In short: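 Radioligand displacement on rat uterine membranes, 1 h incubation, filter-based scintillation counting. Chemicals were screened in duplicate at 25 uM, and those passing threshold were retested in concentration-response up to 50 uM. Loss of binding was fitted versus DMSO.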

[18] = biological target: rat Monoamine Oxidase, MAO-B, Central (MAOBC), Maob (gene 25750) (UniProt P19643); test: NVS_ENZ_rMAOBC: NovaScreen (NVS) Enzymatic Assay for rat Monoamine Oxidase, MAO-B, Central (MAOBC) (AID 2283238)
In short: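 Compounds were first tested in duplicate at 25 uM against MAO-B from rat brain tissue; those passing the inhibition threshold were retested in concentration series up to 50 uM. Radiodetection by scintillation counting at 1.17 h, analysed against DMSO baseline.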

[19] = biological target: Norway rat Vesicular Monoamine Transporter (VMAT2), neurotransmitter transporter, Slc18a2 (gene 25549) (UniProt Q01827); test: NVS_TR_rVMAT2: NovaScreen (NVS) Transporter Assay for Norway rat Vesicular Monoamine Transporter (VMAT2), neurotransmitter transporter (AID 2283376);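 also: actives lower the bound radioligand signal below the DMSO level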
In short: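 Tissue: rat forebrain extract. Format: competitive radioligand binding, cell-free. Timepoint: 1 h. Readout: filter radiodetection/scintillation. Screen: 25 uM in duplicate, then concentration series for actives. Baseline: DMSO.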

With `O=C(O)c1ccc2c(c1)nc(C(=O)NC1CCN(C3CC3)CC1)n2Cc1cc(-c2ccc(Cl)s2)on1` the outcome [1] was “inactive”, the outcome [2] was “inactive” and the outcome [3] was “inactive”.

For `CC(=O)CC(c1ccccc1)c1c(O)c2ccccc2oc1=O` (stereo not given), the outcome (PPP2CA (gene 5515)) was “inactive”.

For `c1ccc2n[nH]nc2c1`, the outcome [4] was “inactive”.

For `Cc1ccc2ncccc2c1`, the outcome [5] was “inactive” and the outcome [3] was “inactive”.

`CC(C)c1cccc(C(C)C)c1N1C(=O)c2ccc(O)cc2C1=O` was tested, and the outcome [3] was “inactive”.

`O=c1c(O)c(-c2ccc(O)c(O)c2)oc2cc(O)cc(O)c12` was tested, and the AC50 [6] was 17.2 µM (active) and the AC50 [7] was 9.38 µM (active).

For `CCCCN1C(=O)[C@@H]([C@H](O)C2CCCCC2)NC(=O)C12CCN(Cc1ccc(Oc3ccc(C(=O)O)cc3)cc1)CC2`, the outcome [8] was “inactive”.

In the case of `c1ccc(C(O[C@@H]2CCCN(CCc3ccc4c(c3)OCO4)C2)c2ccccc2)cc1`, the AC50 [8] is reported as 22 µM (active) and the AC50 [7] is reported as 20.5 µM (active).

In the case of `Clc1cc(Cl)c(Cl)cc1Cl`, the outcome [9] is reported as “inactive” and the outcome [10] is reported as “inactive”.

In the case of `CC(C)(c1cc(Br)c(O)c(Br)c1)c1cc(Br)c(O)c(Br)c1`, the outcome [9] is reported as “inactive”.

`CC(C)(C)c1csc(-c2cc3cc(OCc4ccccc4CC(=O)O)ccc3o2)n1` was tested, and the outcome [11] was “inactive”.

With `CC/C(=C\C(=N/O)C(N)=O)C(C)[N+](=O)[O-]` (stereo not given) the outcome [11] was “inactive”.

For `CCCCc1ccc2c(n1)[C@@H](c1ccc(OC)cc1C[C@H](C)C(=O)O)[C@H](C(=O)O)[C@H]2c1ccc2c(c1)OCO2`, the outcome [10] was “inactive”.

In the case of `c1ccc(Nc2ccccc2)cc1`, the outcome [4] is reported as “inactive”.

For `ClC1=C(Cl)C(Cl)(Cl)C(Cl)=C1Cl`, the AC50 [12] was 10.9 µM (active).

With `COc1nc(C)nc(NC(=O)NS(=O)(=O)c2ccccc2OCCCl)n1` the outcome [4] was “inactive”, the outcome [10] was “inactive” and the outcome [13] was “inactive”.

With `O=P(OC(CCl)CCl)(OC(CCl)CCl)OC(CCl)CCl` the outcome [14] was “inactive”.

With `CCCCOC(=O)CCCCC(=O)OCCCC` the outcome [3] was “inactive”.

For `CCCCc1nc2cccnc2n1Cc1ccc(-c2ccccc2-c2nnn[nH]2)cc1`, the outcome [12] was “inactive”.

For `O=C1OC2(c3cc(Br)c(O)c(Br)c3Oc3c2cc(Br)c(O)c3Br)c2c(Cl)c(Cl)c(Cl)c(Cl)c21`, the AC50 [15] was 0.851 µM (active) and the AC50 [16] was 2.75 µM (active).

With `CCCN(CCC)c1c([N+](=O)[O-])cc(C(F)(F)F)c(N)c1[N+](=O)[O-]` the outcome [3] was “inactive” and the outcome [17] was “inactive”.

For `CC(C)CCO`, the outcome [12] was “inactive”.

For `C[C@]12C=CC(=O)C=C1CC[C@H]1[C@@H]3C[C@@H](O)[C@](O)(C(=O)CO)[C@@]3(C)C[C@H](O)[C@@]12F`, the outcome [3] was “inactive”.

In the case of `OC[C@H]1O[C@@H]2O[C@H]3[C@H](O)[C@@H](O)[C@@H](O[C@H]4[C@H](O)[C@@H](O)[C@@H](O[C@H]5[C@H](O)[C@@H](O)[C@@H](O[C@H]6[C@H](O)[C@@H](O)[C@@H](O[C@H]7[C@H](O)[C@@H](O)[C@@H](O[C@H]1[C@H](O)[C@H]2O)O[C@@H]7CO)O[C@@H]6CO)O[C@@H]5CO)O[C@@H]4CO)O[C@@H]3CO`, the outcome [4] is reported as “inactive”.

`Cc1c(C(=O)O)c(O)cc2c1C(=O)c1c(O)c([C@@H]3O[C@H](CO)[C@@H](O)[C@H](O)[C@H]3O)c(O)c(O)c1C2=O` was tested, and the AC50 [12] was 11.7 µM (active).

With `C#CC(O)CCC` (stereo not given) the AC50 [15] was 25 µM (active) and the outcome [7] was “inactive”.

With `Nc1ccc(Nc2ccccc2)cc1` the AC50 [12] was 19.1 µM (active), the AC50 [14] was 39.6 µM (active) and the AC50 [18] was 10.4 µM (active). For the same compound, the AC50 [19] was 8.65 µM (active).

`NC(=O)NN=Cc1ccc([N+](=O)[O-])o1` was tested, and the AC50 [12] was 11.3 µM (active).

In the case of `Nc1nc(N)c2nc(CNc3ccc(C(=O)N[C@@H](CCC(=O)O)C(=O)O)cc3)cnc2n1`, the AC50 [12] is reported as 14.5 µM (active), the AC50 [6] is reported as 38.7 µM (active) and the outcome [10] is reported as “inactive”.
